# Results from PubChem BioAssay (Tox21).
# Results filed as inconclusive are left out. Where a call stands in place of a potency, no number is given. A number with no mark means an inactive call. Activity calls are given as the source filed them. Calls follow the shape of the dose curve; as a rule, active = well fitted cell-killing curve with a large enough effect in the repeat runs; inconclusive = weak or mixed curves, or effect the other way; inactive = flat fitted curve, though single readings scatter.
# Test: cAMP Responsive Elements (CRE) small molecule antagonists, cell-based qHTS assay: qHTS cell viability counter screen (AID 2060913); also: nearly all actives have a fitted effect of over 40% in size
# Conditions: CRE-bla HEK293T viability, CellTiter-Glo luminescence, 5 h; series mostly up to 92.4 µM
# Source text: U.S. Tox21 Program National Center for Advancing Translational Sciences [NCATS] Division of Preclinical Innovation [DPI] U.S. Environmental Protection Agency [EPA] National Institutes of Environmental Health Sciences [NIEHS] National Toxicology Program [NTP] U.S. Food and Drug Administration [FDA] Tox21 Assay Overview: CREB (cyclic-AMP Responsive Element Binding Protein) is a cellular transcription factor. It binds to certain DNA sequences called cAMP Responsive Elements (CRE) and regulates the transcription of the genes. […] This cell line can be used to find agonists/antagonists of the cyclic AMP signaling pathway. The activation of the report gene under culture conditions can be detected by fluorescence intensity. This cell line has been used to screen the Tox21 10K compound library to identify agonists that induce oxidative stress. The cytotoxicity of the Tox21 compound library against the CRE-bla cell line was tested in parallel by measuring the cell viability using CellTiter-Glo assay (Promega, Madison, WI) in the same wells.
# Tox21 Assay Protocol Summary: CRE-bla Hek 293T cells were suspended in assay medium (DMEM containing 10% dialyzed FBS, 0.1 mM NEAA, 1 mM sodium pyruvate and 25 mM HEPES) and dispensed at 2,000 cells/4 uL /well into 1536-well black wall/clear bottom plates using a Multidrop Combi (ThermoFisher Scientific, Waltham, MA) dispenser. After the assay plates were incubated at 37 C/5% CO2 for 18 hrs, 23 nL of compounds dissolved in DMSO, positive controls or DMSO only was transferred to the assay plate by a pintool workstation (Kalypsys, San Diego, CA), followed by addition of 1 uL of 1.25uM NKH477 (0.25 uM as final concentration) in assay medium using a Flying Reagent Dispenser (Aurora Discovery, San Diego, CA). The plates were incubated at 37 C and 5% CO2 for 3 hrs. Then 1 uL of LiveBLAzer B/G FRET substrate (Invitrogen, Carlsbad, CA) was added to each well using Bioraptr Flying Reagent Dispenser (FRD, Aurora Discovery, San Diego, CA). The plates were incubated at room temperature for 2 h, then fluorescence intensities were measured using an Envision plate reader (PerkinElmer, Shelton, CT) at Excitation 405nm, Emission 460nm and 530nm. The % activity was determined from the ratio of 460nm/530nm. For cell viability readout that measures cytotoxicity, 4 uL /well of CellTiter-Glo reagent was added into the assay plates using Bioraptr FRD. After 30 min incubation at room temperature, the luminescence intensity in the assay plates was measured using a ViewLux (PerkinElmer, Shelton, CT) plate reader.
# Potency is read from the fitted curve at half-maximal effect.
SMILES,"viability change, negative = cytotoxic",Potency
COC=O,-17.9% [at 8.39 µM],
Brc1cc(-c2ccc(Br)c(Br)c2Br)cc(Br)c1Br,,inactive
CC(=O)C1(C)CC2=C(CCCC2(C)C)CC1C (stereo not given),,inactive
O=C(O)Cc1cn(-c2ccccc2)nc1-c1ccc(Cl)cc1,,inactive
C[N+]12CCC(CC1)C(OC(=O)C(O)(c1ccccc1)c1ccccc1)C2 (stereo not given),,inactive
CC(CC=O)c1ccccc1 (stereo not given),,inactive
N[C@H]1C(O)O[C@H](CO)[C@H](O)[C@@H]1O (stereo not given in full),,inactive
CC(NC(CCc1ccccc1)C(=O)O)C(=O)N1C(=O)N(C)CC1C(=O)O (stereo not given),,inactive
CC(C)(C)c1cc(CCC(=O)OCC(COC(=O)CCc2cc(C(C)(C)C)c(O)c(C(C)(C)C)c2)(COC(=O)CCc2cc(C(C)(C)C)c(O)c(C(C)(C)C)c2)COC(=O)CCc2cc(C(C)(C)C)c(O)c(C(C)(C)C)c2)cc(C(C)(C)C)c1O,,inactive
O=S(O)CO,,inactive
Cc1cccc2n[nH]nc12,,inactive
CC(C)COC(=O)c1ccc(N)cc1,,inactive
COC(=O)CCCCC(=O)O,,inactive
COc1c(N2C[C@@H]3CCCN[C@@H]3C2)c(F)cc2c(=O)c(C(=O)O)cn(C3CC3)c12,,inactive
CCCCCCCCCC[N+](C)(CCCCCCCCCC)CCC[Si](OC)(OC)OC,,27.3 µM (active)
OCCSc1ccccc1,,inactive
CCCC(=O)C(C)=O,,inactive
Cn1cnc2c(F)c(Nc3ccc(Br)cc3Cl)c(C(=O)NOCCO)cc21,,inactive
Cc1ccc(C=O)cc1C,,inactive
OC1C(O)C(O)C(O)C(O)C1O (stereo not given),,inactive

SMILES,"viability change, negative = cytotoxic",Potency
CCCCCCCC/C=C\CCCCCCCC(=O)OC,,inactive
NC(=O)[C@@H]1CSSCCC(=O)N[C@@H](CCCCN=C(N)N)C(=O)NCC(=O)N[C@@H](CC(=O)O)C(=O)N[C@@H](Cc2c[nH]c3ccccc23)C(=O)N2CCC[C@H]2C(=O)N1,,inactive
COC(=O)CCC(=O)O,,inactive
NS(=O)(=O)Cc1noc2ccccc12,,inactive
C=C(C)C(=O)OCCCCCCCC(C)C,,inactive
COc1ccc(N)c(OC)c1,,inactive
C1=CCCC1,,inactive
CC(CC(C#N)(c1ccccc1)C(C)C)N(C)C (stereo not given),,inactive
CN1CCN(c2c(F)cc3c(=O)c(C(=O)O)cn(CCF)c3c2F)CC1,,inactive
O=C(N/N=C/c1ccc([N+](=O)[O-])o1)c1ccc(O)cc1,,inactive
O=S(=O)(O)c1ccc2cc(O)c(S(=O)(=O)O)cc2c1,,inactive
C1OCOCO1,,inactive
Cc1ccc(Nc2c(F)cccc2Cl)c(CC(=O)O)c1,,inactive
Cc1cc(C)c(N=Nc2c(O)c(S(=O)(=O)O)cc3cc(S(=O)(=O)O)ccc23)cc1C,13% [at 8.39 µM],
C=CC(=O)NC(C)C,,inactive
CCCCCCCC/C=C/C(=O)O,,inactive
CN(C)CC[C@@H](c1ccc(Cl)cc1)c1ccccn1,,inactive
Nc1nc(F)nc2c1ncn2[C@@H]1O[C@H](CO)[C@@H](O)[C@@H]1O,,inactive
O=C(O)c1cccc(Cl)n1,,inactive
N=C(N)N1CCc2ccccc2C1,-0.283% [at 8.39 µM],
